# Measurements as given in PubChem BioAssay (NCATS).
# Records with an inconclusive call do not appear. Entries that show only a call come without a potency. The source made the active and inactive calls. Calls come from the whole dose curve; as a rule, active = well fitted inhibition curve with a large enough effect; inconclusive = small, poorly fitted or top-dose-only effect; inactive = no such curve, though single readings can be large or run the other way.
# System: Zika virus NS2B-NS3 protease (linked construct)
# Assay: Primary screen NINDS Rhodamine qHTS for Zika virus inhibitors (AID 1347160); note: nearly all actives have a fitted effect of over 55% in size
# Details: purified NS2B-NS3 protease, Rhodamine110 substrate fluorescence; series mostly up to 57.1 µM
# Procedure, shortened: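 Purified NS2B-NS3 protease with the NS2B hydrophilic domain joined by a flexible linker (25 nM) in 10 mM Tris-HCl pH 8.0, 0.01% Tween 20, preincubated 15 min at RT with compound; Rhodamine110 peptide substrate 1.5 µM; fluorescence change over 15 min; 4-parameter Hill fit.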
row,SMILES,Potency
1,C=C1C(=O)O[C@@H]2/C=C(\C)CC/C=C(\C)CC[C@@H]12,inactive
2,CN(C)c1cccc(Oc2cnc(Nc3cccc(O)c3)nc2)c1,inactive
3,C=C1/C(=C/C=C2\CCC[C@@]3(C)C2CCC3[C@H](C)/C=C/[C@@H](O)C2CC2)C[C@@H](O)C[C@@H]1O (some centres undefined),inactive
4,CC(C)(C)c1ccc(C(=O)Nc2cn3cc(-n4ccnc4)ccc3n2)cc1,inactive
5,C/C=C(/C)C(=O)OC1C=C2C3C(C)C(C)C(OC(=O)C(C)C(C)O)CC3(C)CCC2(C)C2(C)CC(OC(C)=O)C3C(C)(C)C(O)C(=O)CC3(C)C12 (centres undefined),inactive
6,Nc1nc(NC2CC2)cc(-c2cccc(Cl)c2Cl)n1,inactive
7,O=C(COc1ccc2ccccc2c1Br)Nc1cccnc1,inactive
8,CCCCOc1ccc(S(=O)(=O)n2c(C)nc3ccccc32)cc1,inactive
9,C=C1C(=O)O[C@@H]2/C=C(\CO)CC/C=C(/C=O)C[C@H](O)[C@@H]12,inactive
10,CCn1c2ccccc2c2cc(Nc3ccnc(NCCCN4CCOCC4)n3)ccc21,inactive
11,COc1cc(C2OC(c3ccc(OC)c(OC)c3)C(C)C2C)ccc1O (centres undefined),inactive
12,CC(NC(=O)Cc1cc(F)cc(F)c1)C(=O)NC1C(=O)N(C)c2ccccc2-c2ccccc21 (centres undefined),inactive
13,CN1c2c(nc(N)[nH]c2=O)NC[C@@H]1CNc1ccc(C(=O)N[C@@H](CCC(=O)O)C(=O)O)cc1,inactive
14,C=C1C(=O)O[C@H]2C1CCC(C)=C1C(=O)C=C(C)[C@@]12O (some centres undefined),inactive
15,COC(=O)c1ccnc(-c2cc(C(=O)Nc3ccc(C4(N)CC4)cc3)ccn2)c1,inactive
16,CC1CCC/C=C/C(=O)c2c(O)cc(O)cc2CC(=O)O1 (centres undefined),inactive
17,COc1ccc(C(=O)O[C@H]2C=COC=C3C=C4C(=O)N(C)C(=S)C(=O)N4[C@@H]32)cc1Oc1cc(C=O)ccc1O,inactive
18,O=C1Cc2c([nH]c3ccc(Br)cc23)-c2ncccc2N1,inactive
19,C=C1C(=O)O[C@H]2/C=C(/C)[C@@H](OC(C)=O)C/C=C(\C)C[C@@H](OC(=O)/C(=C/C)COC(=O)/C(=C/C)CO)[C@@H]12,inactive
20,CCCc1cc(C)n(C)c(=O)c1CN(C)C(=O)c1cc(-c2ccc(N3CCN(C(C)C)CC3)nc2)cc2c1cnn2C(C)C,inactive

row,SMILES,Potency
1,COc1ccc(N2CCN(C(=O)c3cc4c(s3)-c3ccccc3S(=O)(=O)C4)CC2)cc1,inactive
2,CCCOc1ccc(S(=O)(=O)N2CCN(CCO)CC2)cc1-c1nc2c(CCC)cn(CC)c2c(=O)[nH]1,inactive
3,O=S(=O)(NCc1ccccn1)c1ccc(Br)c2ccccc12,inactive
4,C=C1C(=O)O[C@@H]2/C=C(\C)CC/C=C(/C=O)[C@H](OC)[C@@H](OC(=O)C(C)C)[C@@H]12,inactive
5,COC(=O)/C=C/C=C/C(=O)OC1C=C2COC(=O)C2(O)C2(C)CCCC(C)(C)C12 (centres undefined),inactive
6,FC(F)(F)c1ccccc1-c1cc(C(F)(F)F)c2nc(C3=NOC4(CCCCC4)C3)[nH]c2c1,inactive
7,C=C1C(=O)OC2CC(C)C(CCC(C)O)=CCC12 (centres undefined),inactive
8,CC1=CC2/C=C(\C)CCC3OC(C)(C)OC3CCC(=O)C23C(=O)NC(CC(C)C)C3C1C (centres undefined),inactive
9,C=C1C(=O)OC2C=C(C)CC/C=C(\CO)CC(O)C12 (centres undefined),inactive
10,CO[C@H]1O[C@@H]2O[C@@]3(C)CCC4[C@H](C)CCC([C@H]1C)[C@]42OO3 (some centres undefined),inactive
11,CC(/C=C/C(=O)NO)=C\[C@@H](C)C(=O)c1ccc(N(C)C)cc1,inactive
12,CCOC(=O)c1cnn(-c2ccccc2)c1NC(=O)c1cc2nc(-c3ccco3)cc(C(F)(F)Cl)n2n1,inactive
13,CC(=O)OC1C(OC(=O)c2ccccc2)C2C(C)(C)CCC(OC(C)=O)C2(C)C23CCC(C)(C2)C(=O)CC13 (centres undefined),inactive
14,O=S(=O)(c1ccccc1)N(CC(F)(F)F)c1ccc(C(O)(C(F)(F)F)C(F)(F)F)cc1,inactive
15,O=S(=O)(c1ccc(Cl)cc1)N1CCN(c2ccnc3cc(Cl)ccc23)CC1,inactive
16,C1=Cc2ccccc2C(=C2CCN(CCCCc3nn[nH]n3)CC2)c2ccccc21,inactive
17,COc1ccc2nc(-c3cc(OC)c(OC)c(OC)c3)cc(C(=O)NCC(=O)Nc3ccc(C(C)=O)cc3)c2c1,inactive
18,O=C(Nc1cc(C(F)(F)F)ccc1N1CCCCC1)c1ccncc1,inactive
19,CC(F)(F)CN1CCOc2c(nn(-c3ccccc3Cl)c2-c2ccc(Cl)cc2)C1=O,inactive
